About 14,000 (4.5%) of roughly 310,000 compounds showed an effect of 50% or more. The effect is printed as a negative number. The entries come from a sample that favours strong results as a whole.
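Note: peak tail current of the secondary pulse compared with the same well before compound.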

human ether-à-go-go-related gene (hERG) potassium channel, sequence (Q12809 whole entry, looked up): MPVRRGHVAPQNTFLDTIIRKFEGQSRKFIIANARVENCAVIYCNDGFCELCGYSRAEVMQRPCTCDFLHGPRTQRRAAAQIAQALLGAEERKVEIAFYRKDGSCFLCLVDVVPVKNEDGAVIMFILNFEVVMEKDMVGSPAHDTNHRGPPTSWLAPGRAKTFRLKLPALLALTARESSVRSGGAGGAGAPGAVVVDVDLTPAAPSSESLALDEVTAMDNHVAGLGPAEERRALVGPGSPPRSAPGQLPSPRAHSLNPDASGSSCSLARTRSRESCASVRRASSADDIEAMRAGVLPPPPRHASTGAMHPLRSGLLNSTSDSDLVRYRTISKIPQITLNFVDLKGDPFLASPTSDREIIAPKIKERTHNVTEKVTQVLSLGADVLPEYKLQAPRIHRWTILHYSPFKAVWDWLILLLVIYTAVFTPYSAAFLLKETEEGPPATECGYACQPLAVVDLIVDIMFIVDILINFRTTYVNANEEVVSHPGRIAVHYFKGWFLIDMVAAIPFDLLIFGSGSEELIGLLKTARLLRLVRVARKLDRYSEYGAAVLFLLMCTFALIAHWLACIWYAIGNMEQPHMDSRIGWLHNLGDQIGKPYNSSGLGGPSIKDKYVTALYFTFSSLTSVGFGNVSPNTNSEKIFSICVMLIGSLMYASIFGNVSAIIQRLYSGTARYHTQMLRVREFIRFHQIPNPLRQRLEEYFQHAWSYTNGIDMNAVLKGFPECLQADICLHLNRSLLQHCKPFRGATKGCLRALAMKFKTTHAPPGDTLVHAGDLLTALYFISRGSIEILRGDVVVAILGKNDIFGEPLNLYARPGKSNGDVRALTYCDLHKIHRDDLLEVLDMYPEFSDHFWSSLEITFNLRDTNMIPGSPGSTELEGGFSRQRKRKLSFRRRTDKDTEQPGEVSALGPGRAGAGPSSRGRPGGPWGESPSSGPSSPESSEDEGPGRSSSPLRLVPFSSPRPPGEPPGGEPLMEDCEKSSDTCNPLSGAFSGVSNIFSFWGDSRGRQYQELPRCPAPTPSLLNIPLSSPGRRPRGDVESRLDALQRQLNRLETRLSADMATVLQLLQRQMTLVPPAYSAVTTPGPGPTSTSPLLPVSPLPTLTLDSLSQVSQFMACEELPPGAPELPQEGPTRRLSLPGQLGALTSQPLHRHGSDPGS

This test addresses human ether-à-go-go-related gene (hERG) potassium channel (human, UniProt Q12809). Description: primary screen, population patch clamp on CHO cells stably expressing hERG; higher = less effect of the substance.
In the case of `CC(=O)[C@@H]1[C@@H](C)N(Cc2ccccc2)C(=O)N[C@H]1c1ccccc1`, the “hERG current change (%, negative = inhibition) at 10uM” value amounted to 10.4%.
For `COc1ccc(C2/C=C\CN(C(=O)OCc3ccccc3)CC(=O)N2Cc2ccc(F)cc2)cc1` (stereo not drawn) the value was -26%; for `CCOC(=O)C1(CCCc2ccccc2)CCN(C(=O)CCn2cncn2)CC1`, -56.4%; for `C/C(=N\O)C(=O)NCCN1CCCCC1`, -10.2%.
For `Cc1ccc2[nH]c(=O)c3cc(C(=O)NCC4CCCO4)sc3c2c1` (stereo not drawn) the value was -3.5%; for `CCOCCN1CCN(C2c3ccccc3CSc3ccccc32)CC1.O=C(O)C(=O)O` (stereo not drawn), -30.3%.
As to `O=C(c1nc2ccccn2c1CNCCCn1cccn1)N1CCCC1`, the “hERG current change (%, negative = inhibition) at 10uM” value is -12.1%.
In the case of `COc1ccc(C2=NN(C(=O)CSc3nnnn3C)C(c3ccco3)C2)cc1` (stereo not drawn), the “hERG current change (%, negative = inhibition) at 10uM” value is on record as 3.05%.
For `O=C1CCC2S/C(=C/Nc3ccc(C(F)(F)F)cc3)C(=O)N12` (stereo not drawn), the “hERG current change (%, negative = inhibition) at 10uM” value is -52.2%.
For `Cc1cc(C(=O)CN2CCN(CC(=O)Nc3ccc(F)cc3)CC2)c(C)n1C1CC1` the value was -74.5%; for `CC(C)CN1C=C2C(=O)C(C)(OC(=O)CCc3ccccc3)C(=O)C=C2C=C1c1ccc(C#N)cc1` (stereo not drawn), -26.9%.
As to `Cc1nc(SCC(=O)NC2CCCC2)[nH]c(=O)c1Cc1ccccc1`, the “hERG current change (%, negative = inhibition) at 10uM” value was 7.93%.
With `O=c1ccc(/C=C/c2ccccc2)nn1Cc1ccc(Cl)cc1Cl`, the “hERG current change (%, negative = inhibition) at 10uM” value is 8.47%.
As for `CN(CC(=O)OCC(N)=O)S(=O)(=O)c1ccc(Cl)cc1`, the “hERG current change (%, negative = inhibition) at 10uM” value was 33.6%.
Consider `O=C(CSc1nc(C(F)(F)F)cc(=O)[nH]1)Nc1nccs1`, for which the “hERG current change (%, negative = inhibition) at 10uM” value worked out at 18.5%.
With `Cc1c(C(=O)N(Cc2ccncc2)CC2CCCO2)oc2c(F)cccc12` (stereo not drawn), the “hERG current change (%, negative = inhibition) at 10uM” value is listed as -27.1%.
As to `CC(C)=CCCC(C)CN1CCC(n2nccc2NC(=O)c2cccnc2)CC1` (stereo not drawn), the “hERG current change (%, negative = inhibition) at 10uM” value is -52.1%.
Consider `CC1=CC(C)(C)N=C(Nc2nc(C)c3cc(C)cc(C)c3n2)N1`, for which the “hERG current change (%, negative = inhibition) at 10uM” value was -63.5%.
Take `Clc1ccc(-c2nc(Cc3ccccc3)no2)cc1`: the “hERG current change (%, negative = inhibition) at 10uM” value is 11.9%.
Regarding `Cc1ccc2cc(CN(CCN(C)C)C(=O)Nc3ccc(Cl)cc3)c(=O)[nH]c2c1`, the “hERG current change (%, negative = inhibition) at 10uM” value was -70.5%.
Regarding `CCc1ccccc1NC(=O)CNC(=O)CSC(=S)N1CCCC1`, the “hERG current change (%, negative = inhibition) at 10uM” value was found to be -3.17%.
As for `COc1ccccc1CCNC(=O)CN1C(=O)c2ccccc2S1(=O)=O`, the “hERG current change (%, negative = inhibition) at 10uM” value is on record as 2.11%.
For `Cc1cc2nc3n(c2cc1C)CC1CC(C(=O)NCc2cccc(C(F)(F)F)c2)N(C)C31` (stereo not drawn) the value was -66.7%; for `CN1CCC(O)(c2ccccc2)C(C(=O)c2ccccc2)C1` (stereo not drawn), -2.34%; for `N#CCC(=O)Nc1ccc(C(=O)NCC2(N3CCOCC3)CCCCC2)cc1`, 7.48%.
In the case of `CCCc1cc(=O)oc2cc(OCC(=O)N3CCN(C(=O)C4COc5ccccc5O4)CC3)ccc12` (stereo not drawn), the “hERG current change (%, negative = inhibition) at 10uM” value was -65.9%.
As to `COc1ccc(NC(=O)c2c(C)noc2-c2snnc2C)cc1`, the “hERG current change (%, negative = inhibition) at 10uM” value is on record as -1.51%.
Take `O=C(Cn1[nH]c(=O)c2ccccc2c1=O)NC1CCN(Cc2ccccc2)CC1`: the “hERG current change (%, negative = inhibition) at 10uM” value is reported as 0.791%.
As for `Cc1ccc(CN2CCC(n3nccc3NC(=O)CCCc3ccccc3)CC2)o1`, the “hERG current change (%, negative = inhibition) at 10uM” value is -20.5%.
In the case of `O=C(CSc1n[nH]c(-c2ccco2)n1)Nc1ccccc1`, the “hERG current change (%, negative = inhibition) at 10uM” value is recorded as -20.4%.
`COc1ccccc1NC(=O)c1ccc(NS(=O)(=O)c2ccc(F)c(F)c2F)cc1`: the “hERG current change (%, negative = inhibition) at 10uM” value was -6.5%.
On to `O=c1c2[nH]c3ccc(Br)cc3c2ncn1Cc1ccncc1`, for which the “hERG current change (%, negative = inhibition) at 10uM” value came to -4.79%.
As for `CS(=O)(=O)N1CCN(c2nc3ccc(Cl)cc3s2)CC1`, the “hERG current change (%, negative = inhibition) at 10uM” value is recorded as 5.72%.
`CN(Cc1ccccc1)C(=O)CCC1CCN(C(=O)CCC(F)(F)F)CC1`: the “hERG current change (%, negative = inhibition) at 10uM” value was -4.45%.
Turning to `Cc1ccc(C2C(N)C(=O)N2c2ccc(C)cc2)cc1` (stereo not drawn), the “hERG current change (%, negative = inhibition) at 10uM” value is listed as -5.54%.
Regarding `COc1ccc(/C=C/C(=O)NC2CCN(Cc3ccccc3)CC2)cc1OC`, the “hERG current change (%, negative = inhibition) at 10uM” value is -29%.
Regarding `Cc1ccccc1S(=O)(=O)N(CC(O)CN1CCCCC1)c1ccccc1` (stereo not drawn), the “hERG current change (%, negative = inhibition) at 10uM” value is -71.7%.
For `CC(C)(C)NC(=O)Cn1nnc(-c2cccs2)n1` the value was -4.07%.
Take `Cc1ccc(NC2CCCN(C(=O)CCc3ccncc3)C2)cc1C` (stereo not drawn): the “hERG current change (%, negative = inhibition) at 10uM” value is -24.5%.
As for `CC(C)N1C(=O)S/C(=C/c2cccnc2)C1=O`, the “hERG current change (%, negative = inhibition) at 10uM” value is 8.88%.
Take `O=C(c1ccc2nc3ccc(Cl)cc3c(=O)n2c1)N1CCC2(CC1)OCCO2`: the “hERG current change (%, negative = inhibition) at 10uM” value stood at -40.3%.
For `COc1ccc(C(=O)NCC(=O)OCc2ccc([N+](=O)[O-])cc2)cc1`, the “hERG current change (%, negative = inhibition) at 10uM” value was -58.3%.
For `Cc1ccc(S(=O)(=O)c2c(C)nn(C(C)(C)C)c2OC(=O)C(C)(C)C)cc1` the value was 15.6%.
Regarding `O=C(CCNC(=O)c1ccco1)Nc1ccccc1`, the “hERG current change (%, negative = inhibition) at 10uM” value is reported as 15%.
Consider `O=C(C[n+]1ccn(-c2ccccc2)c1)c1ccc([N+](=O)[O-])cc1.[Br-]`, for which the “hERG current change (%, negative = inhibition) at 10uM” value was -61.3%.
